The record followed here is PubChem BioAssay (NCATS).

Inconclusive results are not listed. A number with no mark means an inactive call. The source made the active and inactive calls. Calls come from the whole dose curve; as a rule, active = well fitted cell-killing curve with a large enough effect; inconclusive = small, poorly fitted or top-dose-only effect, or effect the other way; inactive = flat fitted curve, though single readings scatter.
% is set by controls: 0 for no effect and ±100 for the full control effect; potency is the fitted concentration of half-maximal effect.

The test system of the assay is Es-2. The experiment in a line: Primary qHTS to identify gynecologic anti-cancer compounds using libraries of approved drugs and bioactive compounds (AID 1345084). Note: nearly all actives have a fitted effect of over 55% in size. The settings on record: Gynecologic cancer cell panel viability, ATPlite luminescence, 48 h; series mostly up to 57.5 µM; activity change, negative = cytotoxicity: at the top concentration. The essentials: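 Five-concentration response, 48 h; readout is ATP-driven luciferase luminescence.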
A general note: In qHTS, concentration-response curves come from the screen itself.
In the case of `Nc1nccn2c(C3CCC(C(=O)O)CC3)nc(-c3cc4cccc(Cl)c4[nH]3)c12` (stereo not given), the Potency is 28.2 µM (active).

As to `COc1cc(C2c3cc4c(c(O)c3CC(CO)C2C(=O)O)OCO4)cc(OC)c1O` (stereo not given), the Potency is 3.55 µM (active).

`C=CC(=O)Nc1cccc(Nc2nc(Nc3ccc(N4CCN(C(C)=O)CC4)cc3OC)ncc2C(F)(F)F)c1`: the “activity change, negative = cytotoxicity” value was -21.6%.

Turning to `O=C(CSc1nc2c(c(=O)n1-c1ccccc1)SCC2)Nc1ccc(-c2ccccc2)cn1`, the Potency is 0.224 µM (active).

Consider `CCCCC1CCN(CCCC(=O)c2ccccc2C)CC1`, for which the “activity change, negative = cytotoxicity” value was -1.92%.

Take `CCOC(=O)Nc1cc(-c2ccc(C)c(NS(C)(=O)=O)c2)nn2c(C)nnc12`: the Potency is 12.6 µM (active).

`COc1cc(OC)c(/C=C/S(=O)(=O)Cc2ccc(OC)c(NCC(=O)O)c2)c(OC)c1`: the Potency was 0.316 µM (active).

On to `COc1cc(-c2ncn(/C=C\C(=O)OC(C)C)n2)cc(C(F)(F)F)c1`, for which the Potency is 0.891 µM (active).

With `CC(O)/C=C/C1(O)C2(C)COC1(C)CC(O)C2` (stereo not given), the “activity change, negative = cytotoxicity” value is -14.1%.

In the case of `C=CC(=O)Nc1cccc(CN2C(=O)N(c3c(Cl)c(OC)cc(OC)c3Cl)Cc3cnc(NCCCCN(CC)CC)nc32)c1`, the “activity change, negative = cytotoxicity” value was 12.2%.
